A number with no mark means an inactive call. Inconclusive results are not listed. Activity calls are given as the source filed them. Calls come from the whole dose curve; as a rule, active = well fitted curve in the direction sought with a large enough effect in the repeat runs; inconclusive = weak or mixed curves; inactive = no such curve, though single readings can be large; an effect the other way counts as inactive or inconclusive.

These results are taken from PubChem BioAssay (Tox21).

Experiment [1] can be described thus: Human pregnane X receptor (PXR) small molecule agonists, qHTS cell viability counter screen (AID 1346977). Note: nearly all actives have a fitted effect of over 50% in size. The procedure, abridged:
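Same-well viability read: CellTiter-Fluor added after 23 hr compound exposure, fluorescence measured 1 hr later. Cells were PXR-Luc HepG2 seeded at 2,000/well in 5% charcoal-stripped FBS medium, rested 5 hr before dosing at 37 C.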
(In general: In qHTS, concentration-response curves come from the screen itself.)

Experiment [2] is described as follows: Caspase-3/7 induction in HepG2 cells by small molecules, qHTS assay (AID 1346978). Note: nearly all actives have a fitted effect of over 15% in size. The procedure, abridged: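 Caspase-3/7 induction was measured by Caspase-Glo 3/7 luminescence (30 min, room temperature) after a 17 hr compound exposure of wild-type HepG2 cells seeded at 2,000 per well and pre-incubated 5 hr.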
A short description of experiment [3]: Caspase-3/7 induction in CHO-K1 cells by small molecules, qHTS cell viability counter screen (AID 1346979). Note: nearly all actives have a fitted effect of over 35% in size. Summed up:
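Cytotoxicity counter screen: CellTiter-Fluor added to compound-treated wild-type CHO-K1 cells at 16 h (37C, 5% CO2), fluorescence measured 1 h later; same wells as caspase-3/7 measurement.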

The nature of experiment [4]: Caspase-3/7 induction in CHO-K1 cells by small molecules, qHTS assay (AID 1346980). Note: nearly all actives have a fitted effect of over 15% in size. The procedure, abridged: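 Luminescent Caspase-Glo 3/7 read (30min, room temperature) quantified apoptosis induction. Cells were wild-type CHO-K1, treated with compound for 17hr at 37 C and 5% CO2.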
Experiment [5] deals with Nuclear receptor subfamily 1 group I member 2 (Homo sapiens) (UniProt O75469). The experiment in a line: Human pregnane X receptor (PXR) small molecule agonists, qHTS assay (AID 1346982). Note: nearly all actives have a fitted effect of over 35% in size. The procedure, abridged:
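Luminescence (ONE-Glo, 30 min RT) after 24 hr compound exposure of PXR-Luc HepG2 cells; cells rested 5 hr post-plating in 5% charcoal-stripped FBS medium.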

In experiment [6] the target is Nuclear receptor subfamily 1 group I member 2 (Rattus norvegicus) (UniProt Q9R1A7). The experiment in a line: Rat pregnane X receptor (rPXR) activation by small molecules, qHTS assay (AID 1346983). Note: nearly all actives have a fitted effect of over 20% in size. The conditions noted are these: rPXR luciferase reporter cells, One-Glo luminescence, 24 h; max activation: hits give high values. Summed up: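 Luminescent readout (One-Glo luciferase, 30 min room temperature) followed 24 hr compound treatment at 37 C of rPXR cells plated 2,000 per well and preincubated 5hr; qHTS format with compounds delivered in DMSO.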
Chain of Nuclear receptor subfamily 1 group I member 2 (Rattus norvegicus) (Q9R1A7 whole entry, looked up): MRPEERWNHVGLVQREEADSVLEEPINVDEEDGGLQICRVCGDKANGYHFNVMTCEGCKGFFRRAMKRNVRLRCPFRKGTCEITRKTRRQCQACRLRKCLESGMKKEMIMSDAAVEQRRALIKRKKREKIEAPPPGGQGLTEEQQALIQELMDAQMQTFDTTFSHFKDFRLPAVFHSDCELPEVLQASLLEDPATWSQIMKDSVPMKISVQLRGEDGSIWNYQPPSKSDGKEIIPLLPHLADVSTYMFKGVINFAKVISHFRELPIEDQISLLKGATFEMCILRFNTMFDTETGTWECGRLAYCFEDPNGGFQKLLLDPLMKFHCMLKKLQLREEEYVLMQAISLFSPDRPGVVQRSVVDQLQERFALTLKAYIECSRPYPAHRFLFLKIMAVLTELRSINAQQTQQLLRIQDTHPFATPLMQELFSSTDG

For experiment [7], the target named is Nuclear receptor subfamily 1 group I member 2 (Homo sapiens) (UniProt O75469). The experiment in a line: CYP3A4 induction through human pregnane X receptor (PXR) by small molecules, qHTS assay (AID 1346984). Note: nearly all actives have a fitted effect of over 40% in size. The procedure, abridged:
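DPX-2 reporter cells; 24h cpd, 37C; Luciferin-IPA 3uM final x3h; One-Glo 30 min RT; lumi read.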

Experiment [8] deals with Cytochrome P450 2D6 (Homo sapiens) (UniProt P10635). The experiment in a line: Cytochrome P450 Family 2 Subfamily D Member 6 (CYP2D6) small molecule antagonists: luciferase reporter qHTS assay (AID 1671196). Note: nearly all actives have a fitted effect of over 50% in size. Note: potency is the fitted concentration of half-maximal effect. The procedure, abridged: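 Inhibition of CYP2D6 was gauged by loss of luminescence, since light produced tracks the luciferin generated from a proluciferin substrate. A 10 min room-temperature preincubation preceded 1 h NADPH-supported turnover.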
Chain of Cytochrome P450 2D6 (Homo sapiens) (P10635 whole entry, looked up): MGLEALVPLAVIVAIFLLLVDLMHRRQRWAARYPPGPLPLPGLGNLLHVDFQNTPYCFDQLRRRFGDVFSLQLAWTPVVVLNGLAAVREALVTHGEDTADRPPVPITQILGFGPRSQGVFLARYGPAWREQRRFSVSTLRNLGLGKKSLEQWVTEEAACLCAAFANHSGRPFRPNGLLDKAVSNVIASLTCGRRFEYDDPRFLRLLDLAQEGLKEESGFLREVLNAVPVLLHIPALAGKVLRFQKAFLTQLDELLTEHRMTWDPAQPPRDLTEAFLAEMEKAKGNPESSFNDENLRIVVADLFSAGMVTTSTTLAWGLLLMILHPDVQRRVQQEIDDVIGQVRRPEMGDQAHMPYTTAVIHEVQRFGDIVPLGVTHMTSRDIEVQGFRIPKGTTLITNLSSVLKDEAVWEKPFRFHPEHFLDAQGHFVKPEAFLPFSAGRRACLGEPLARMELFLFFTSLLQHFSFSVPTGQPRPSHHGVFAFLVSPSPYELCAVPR
On the technique in general: Reporter assays use an easily measured gene product as a stand-in for the process of interest.

Experiment [9] has as its target Cytochrome P450 2C19 (Homo sapiens) (UniProt P33261). The experiment in a line: Cytochrome P450 Family 2 Subfamily C Member 19 (CYP2C19) small molecule antagonists: luciferase reporter qHTS assay (AID 1671197). Note: nearly all actives have a fitted effect of over 65% in size. Note: potency is the fitted concentration of half-maximal effect. The procedure, abridged:
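Relative luminescence units recorded 20 min after the detection reagent stopped a 1 h, 37C CYP2C19 reaction on proluciferin substrate, which was started by NADPH regeneration following 10 min room-temperature compound preincubation; ketoconazole positive control.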

Experiment [10] has as its target Cytochrome P450 2C9 (Homo sapiens) (UniProt P11712). The experiment in a line: Cytochrome P450 Family 2 Subfamily C Member 9 (CYP2C9) small molecule antagonists: luciferase reporter qHTS assay (AID 1671198). Note: series mostly up to about 120 µM; nearly all actives have a fitted effect of over 50% in size. Summed up: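 Enzyme-substrate mix preincubated with compound 10 min at room temperature; reaction started with NADPH regeneration solution, 1 h 37C. Luminescent luciferin product read after 20 min detection reagent.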

Experiment [11] addresses Cytochrome P450 1A2 (Homo sapiens) (UniProt P05177). The experiment in a line: Cytochrome P450 Family 1 Subfamily A Member 2 (CYP1A2) small molecule antagonists: luciferase reporter qHTS assay (AID 1671199). Note: series mostly up to about 120 µM; nearly all actives have a fitted effect of over 50% in size. The procedure, abridged: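 Signal from luciferin formed by CYP1A2 from a proluciferin substrate is read as luminescence, expressed in relative luminescence units. Compounds sit with enzyme 10 min, NADPH-driven reaction runs 1 h, all at room temperature.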

In experiment [12] the target is Voltage-gated inwardly rectifying potassium channel KCNH2 (Homo sapiens) (UniProt Q12809). The experiment in a line: Human Ether-a-go-go-Related Gene (hERG) channel small molecule antagonists: fluorescence cell-based qHTS assay (AID 1671200). Summed up: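 Thallium flux as potassium surrogate: FluxOR II dye loaded 1 h at room temperature into hERG-expressing U2OS cells, then stimulus buffer added after 10 min. Kinetic 480 nm excitation/540 nm emission read, 2 min.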
Chain of Voltage-gated inwardly rectifying potassium channel KCNH2 (Homo sapiens) (Q12809 whole entry, looked up): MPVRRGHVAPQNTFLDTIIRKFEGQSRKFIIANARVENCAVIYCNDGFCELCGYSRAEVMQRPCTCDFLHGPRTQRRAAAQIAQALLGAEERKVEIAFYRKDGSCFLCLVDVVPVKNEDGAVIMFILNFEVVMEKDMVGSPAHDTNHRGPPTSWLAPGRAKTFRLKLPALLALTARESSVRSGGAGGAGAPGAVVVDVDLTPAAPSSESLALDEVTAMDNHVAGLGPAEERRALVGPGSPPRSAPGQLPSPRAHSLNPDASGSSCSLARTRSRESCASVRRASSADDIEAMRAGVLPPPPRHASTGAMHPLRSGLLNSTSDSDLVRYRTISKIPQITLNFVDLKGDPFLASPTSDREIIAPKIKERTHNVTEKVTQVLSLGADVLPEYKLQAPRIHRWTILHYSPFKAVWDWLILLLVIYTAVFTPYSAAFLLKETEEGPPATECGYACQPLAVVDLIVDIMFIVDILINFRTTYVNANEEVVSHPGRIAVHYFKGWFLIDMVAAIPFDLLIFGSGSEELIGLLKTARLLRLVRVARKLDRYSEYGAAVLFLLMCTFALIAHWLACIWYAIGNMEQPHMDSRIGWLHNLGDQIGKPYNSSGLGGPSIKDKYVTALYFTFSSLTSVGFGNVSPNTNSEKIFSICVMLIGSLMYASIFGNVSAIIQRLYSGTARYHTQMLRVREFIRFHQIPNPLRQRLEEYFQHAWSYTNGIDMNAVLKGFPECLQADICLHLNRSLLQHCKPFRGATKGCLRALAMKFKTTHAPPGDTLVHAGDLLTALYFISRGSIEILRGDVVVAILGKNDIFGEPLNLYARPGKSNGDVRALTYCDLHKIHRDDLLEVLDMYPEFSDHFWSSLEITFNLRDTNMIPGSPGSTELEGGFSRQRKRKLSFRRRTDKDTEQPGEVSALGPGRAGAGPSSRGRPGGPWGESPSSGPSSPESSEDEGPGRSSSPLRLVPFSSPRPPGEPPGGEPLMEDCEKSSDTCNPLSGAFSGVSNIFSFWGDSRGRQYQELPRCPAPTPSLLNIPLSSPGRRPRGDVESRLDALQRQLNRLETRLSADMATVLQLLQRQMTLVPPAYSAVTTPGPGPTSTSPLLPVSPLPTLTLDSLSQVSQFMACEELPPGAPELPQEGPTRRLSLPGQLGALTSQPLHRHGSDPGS
A general note: The hERG channel carries a current that helps repolarise heart muscle cells.

The target in experiment [13] is Cytochrome P450 3A4 (Homo sapiens) (UniProt P08684). The experiment in a line: Cytochrome P450 Family 3 Subfamily A Member 4 (CYP3A4) small molecule antagonists: luciferase reporter qHTS assay (AID 1671201). The procedure, abridged: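 Recombinant human CYP3A4 converts a proluciferin substrate to luciferin over 1 h at room temperature after NADPH regeneration solution is added (compound preincubated 10 min); detection reagent stops reaction, luminescence read 20 min later as relative units.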
Chain of Cytochrome P450 3A4 (Homo sapiens) (P08684 whole entry, looked up): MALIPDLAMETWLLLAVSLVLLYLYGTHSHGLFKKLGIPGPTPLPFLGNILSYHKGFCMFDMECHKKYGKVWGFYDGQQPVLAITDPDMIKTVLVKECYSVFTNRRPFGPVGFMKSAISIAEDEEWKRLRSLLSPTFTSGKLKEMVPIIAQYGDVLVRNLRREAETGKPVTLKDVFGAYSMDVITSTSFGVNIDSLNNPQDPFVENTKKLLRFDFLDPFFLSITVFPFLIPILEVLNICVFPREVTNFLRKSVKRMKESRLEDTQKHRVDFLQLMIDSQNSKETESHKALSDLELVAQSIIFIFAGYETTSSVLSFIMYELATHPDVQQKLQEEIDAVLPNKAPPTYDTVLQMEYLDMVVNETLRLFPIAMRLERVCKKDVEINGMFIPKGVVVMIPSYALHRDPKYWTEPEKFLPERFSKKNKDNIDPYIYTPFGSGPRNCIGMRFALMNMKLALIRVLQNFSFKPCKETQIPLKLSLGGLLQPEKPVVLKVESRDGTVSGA

The nature of experiment [14]: Caspase-3/7 induction in HepG2 cells by small molecules, qHTS cell viability counter screen (AID 1346981). Note: series mostly up to about 92 µM; nearly all actives have a fitted effect of over 30% in size. The procedure, abridged:
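Counter screen for cytotoxicity: HepG2 exposed 16 hr to compounds, then CellTiter-Fluor viability signal (fluorescence, 1 hr reagent incubation).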
% is set by controls: 0 for no effect and ±100 for the full control effect.

Chain of Nuclear receptor subfamily 1 group I member 2 (Homo sapiens) (O75469 whole entry, looked up): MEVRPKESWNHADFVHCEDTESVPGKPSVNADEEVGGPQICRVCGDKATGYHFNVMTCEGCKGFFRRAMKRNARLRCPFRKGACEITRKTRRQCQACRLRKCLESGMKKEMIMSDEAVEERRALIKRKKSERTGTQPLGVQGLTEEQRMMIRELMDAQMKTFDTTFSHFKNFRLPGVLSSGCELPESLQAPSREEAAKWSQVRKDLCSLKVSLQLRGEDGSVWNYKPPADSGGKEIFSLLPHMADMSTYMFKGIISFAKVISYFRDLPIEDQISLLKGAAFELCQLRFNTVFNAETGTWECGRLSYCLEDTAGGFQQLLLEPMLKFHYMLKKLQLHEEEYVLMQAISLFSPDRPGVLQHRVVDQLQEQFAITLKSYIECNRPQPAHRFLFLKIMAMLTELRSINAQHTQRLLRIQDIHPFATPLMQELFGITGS
Chain of Cytochrome P450 2C19 (Homo sapiens) (P33261 whole entry, looked up): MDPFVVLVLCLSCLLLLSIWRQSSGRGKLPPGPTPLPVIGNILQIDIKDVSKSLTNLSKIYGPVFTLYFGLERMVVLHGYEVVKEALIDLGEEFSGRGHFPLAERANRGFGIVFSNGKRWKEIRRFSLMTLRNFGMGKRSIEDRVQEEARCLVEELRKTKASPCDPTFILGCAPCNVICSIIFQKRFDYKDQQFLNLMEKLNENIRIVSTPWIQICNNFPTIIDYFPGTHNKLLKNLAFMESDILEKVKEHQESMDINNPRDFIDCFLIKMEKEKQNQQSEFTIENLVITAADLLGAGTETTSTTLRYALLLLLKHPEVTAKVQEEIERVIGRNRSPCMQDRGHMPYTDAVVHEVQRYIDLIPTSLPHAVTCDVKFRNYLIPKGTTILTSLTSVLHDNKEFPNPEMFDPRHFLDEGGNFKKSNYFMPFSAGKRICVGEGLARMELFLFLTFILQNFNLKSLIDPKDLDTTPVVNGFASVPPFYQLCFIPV
Chain of Cytochrome P450 1A2 (Homo sapiens) (P05177 whole entry, looked up): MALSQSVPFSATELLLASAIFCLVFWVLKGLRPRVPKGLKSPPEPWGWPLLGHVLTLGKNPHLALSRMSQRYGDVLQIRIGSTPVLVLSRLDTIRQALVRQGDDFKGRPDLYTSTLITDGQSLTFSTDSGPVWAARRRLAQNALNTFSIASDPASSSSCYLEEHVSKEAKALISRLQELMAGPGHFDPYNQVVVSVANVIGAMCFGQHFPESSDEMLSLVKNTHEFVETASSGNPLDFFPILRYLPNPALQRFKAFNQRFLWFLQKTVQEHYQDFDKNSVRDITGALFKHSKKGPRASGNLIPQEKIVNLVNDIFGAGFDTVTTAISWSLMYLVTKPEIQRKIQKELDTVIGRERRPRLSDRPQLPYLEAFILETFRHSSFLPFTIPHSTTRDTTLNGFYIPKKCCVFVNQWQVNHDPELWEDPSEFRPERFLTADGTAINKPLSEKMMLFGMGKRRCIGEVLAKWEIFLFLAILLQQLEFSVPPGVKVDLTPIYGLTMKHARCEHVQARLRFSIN
Chain of Cytochrome P450 2C9 (Homo sapiens) (P11712 whole entry, looked up): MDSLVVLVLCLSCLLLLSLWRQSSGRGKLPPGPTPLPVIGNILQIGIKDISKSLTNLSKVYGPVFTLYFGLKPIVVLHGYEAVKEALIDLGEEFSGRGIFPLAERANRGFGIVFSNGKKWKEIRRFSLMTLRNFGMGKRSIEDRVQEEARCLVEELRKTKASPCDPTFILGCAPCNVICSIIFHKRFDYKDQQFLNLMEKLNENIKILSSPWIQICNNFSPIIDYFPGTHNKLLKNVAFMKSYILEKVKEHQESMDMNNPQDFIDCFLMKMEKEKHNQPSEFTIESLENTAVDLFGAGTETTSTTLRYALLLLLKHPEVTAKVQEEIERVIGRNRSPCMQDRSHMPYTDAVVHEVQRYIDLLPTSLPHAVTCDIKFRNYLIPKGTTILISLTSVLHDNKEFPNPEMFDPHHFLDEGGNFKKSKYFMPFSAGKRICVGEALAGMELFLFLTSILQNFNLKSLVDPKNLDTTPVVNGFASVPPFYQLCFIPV

For the compound `NC(=O)c1cc[n+](CC2=C(C(=O)[O-])N3C(=O)[C@@H](NC(=O)Cc4cccs4)[C@H]3SC2)cc1`, the Potency entry in experiment [1], in experiment [2], in experiment [3], in [4], in experiment [5] and in [7] was “inactive” in each case. Moreover, the Potency result in [8], in [9], in [10], in experiment [11], in experiment [12] and in [13] was “inactive” throughout. Moreover, the max activation in experiment [6] was -2.94%.
Regarding `CCc1c(C)[nH]c2c1C(=O)C(CN1CCOCC1)CC2` (stereo not given), the Potency entry in experiment [1], in experiment [2], in [3], in experiment [4], in experiment [14] and in [12] was “inactive” each time. Besides, the max activation in [6] was -1.99%.
For the compound `O=C(OC1C[C@H]2CC[C@@H](C1)[N+]21CCCC1)C(O)(c1ccccc1)c1ccccc1` (stereo not given in full), the Potency result in experiment [1], in experiment [2], in [3], in experiment [4], in experiment [5] and in experiment [7] was “inactive” each time. Moreover, the Potency result in [10], in [11] and in experiment [12] was “inactive” each time. In experiment [6], the max activation was -1.51%. For the same compound, in experiment [8], the Potency is 4.9 µM (active).
On to `CC(C(=O)O)c1ccc(/C=C2\CCCCC2=O)cc1` (stereo not given), for which the Potency result in experiment [1], in experiment [2], in [3], in experiment [4], in experiment [14] and in experiment [10] was “inactive” throughout. Also, the Potency result in [11], in experiment [12] and in experiment [13] was “inactive” throughout.
`CCCOC(C)=O`: the Potency entry in experiment [1], in experiment [2], in experiment [3], in [4], in experiment [5] and in [8] was “inactive” each time. The Potency entry in [9], in experiment [10], in experiment [11], in experiment [12] and in experiment [13] was “inactive” throughout.
Regarding `CCCC1CCOC(C)S1` (stereo not given), the Potency result in experiment [1], in experiment [2], in experiment [3], in [4], in [5] and in experiment [8] was “inactive” each time. The Potency result in experiment [9], in [10] and in experiment [12] was “inactive” each time.
With `CC/C=C\CCO`, the Potency entry in [1], in experiment [2], in experiment [3], in [4], in experiment [5] and in [8] was “inactive” each time. The Potency result in [9], in [11] and in [12] was “inactive” each time.
Regarding `CCOCCn1c(N2CCCN(C)CC2)nc2ccccc21`, the Potency result in experiment [1], in [2], in [3], in [4], in experiment [14] and in experiment [9] was “inactive” in each case. The Potency entry in [11] was “inactive”. Also, the max activation in [6] was 4.1%.
Regarding `COC(=O)Cc1cccc2ccccc12`, the Potency entry in [1], in experiment [2], in [3], in [4], in [5] and in experiment [10] was “inactive” each time. For the same compound, the Potency result in experiment [12] and in experiment [13] was “inactive” in each case. Further, the Potency in [9] is 79.6 µM (active).
For `O=C1OC(=O)C2CC=CCC12` (stereo not given), the Potency result in [1], in [2], in experiment [3], in experiment [4], in experiment [5] and in [10] was “inactive” in each case. Moreover, the Potency result in experiment [12] was “inactive”. Besides, the Potency in experiment [8] was 35.7 µM (active); in experiment [9] it was 80 µM (active).
